# Reference: PubChem BioAssay (NCI)
# This is part of a sample that, as a whole, favours compounds with a hit. Of some 83,000 tested, about 20% had one in any assay.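 96-well plates, one dose, 48 hours. Percent growth reported; active if below 10.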 Unmarked numbers belong to inactive results. Active and inactive are the calls of the source.
# Tests used:
# Experiment in all cases: NCI-60 one-dose screen, 48 h (100 = growth as untreated, 0 = no growth, -100 = all killed)
# Settings in all cases: 10 µM unless noted
# HCT-15 colon = system: HCT-15 colon
# HT29 colon = system: HT29 colon
# SNB-75 CNS = system: SNB-75 CNS
# SNB-19 CNS = system: SNB-19 CNS
# U251 CNS = system: U251 CNS
# PC-3 prostate = system: PC-3 prostate
# SK-MEL-5 melanoma = system: SK-MEL-5 melanoma
# UACC-62 melanoma = system: UACC-62 melanoma
# LOX IMVI melanoma = system: LOX IMVI melanoma
# SK-MEL-28 melanoma = system: SK-MEL-28 melanoma
# SK-MEL-2 melanoma = system: SK-MEL-2 melanoma
# EKVX NSCLC = system: EKVX NSCLC
# UO-31 renal = system: UO-31 renal
# TK-10 renal = system: TK-10 renal
# ACHN renal = system: ACHN renal
# CAKI-1 renal = system: CAKI-1 renal
# A498 renal = system: A498 renal
# CCRF-CEM leukemia = system: CCRF-CEM leukemia
# MOLT-4 leukemia = system: MOLT-4 leukemia
# SN12C renal = system: SN12C renal
Compound,growth (HCT-15 colon),growth (HT29 colon),growth (SNB-75 CNS),growth (SNB-19 CNS) [%],growth (U251 CNS),growth (PC-3 prostate),growth (SK-MEL-5 melanoma),growth (UACC-62 melanoma),growth (LOX IMVI melanoma),growth (SK-MEL-28 melanoma),growth (SK-MEL-2 melanoma),growth (EKVX NSCLC),growth (UO-31 renal),growth (TK-10 renal),growth (ACHN renal),growth (CAKI-1 renal),growth (A498 renal),growth (CCRF-CEM leukemia),growth (MOLT-4 leukemia),growth (SN12C renal)
O=C1Nc2cc(Cl)ccc2/C1=C\c1c(-c2ccc(F)cc2)nc2ccccn12,12.5%,4.36% (active),-16.9% (active),22.2,22.9%,12.8%,-10.9% (active),10.6%,11.1%,28.2%,23.7%,34.5%,28.7%,72.7%,41%,21.5%,-17% (active),7.67% (active),-4.44% (active),–
COc1cc(C2=C(c3cn(C)c4ccccc34)COC2=O)cc(OC)c1OC,5.39% (active),7.04% (active),-31.3% (active),15.5,13.8%,13.3%,0.365% (active),12.6%,2.86% (active),21.3%,27.7%,28.2%,10.4%,44.2%,28%,7.16% (active),–,8.87% (active),12.2%,–
NNC(=O)c1ccc(-n2nc(-c3ccccc3)c3ccccc32)cc1,57.6%,103%,53.6%,66.1,22.6%,69.4%,84.5%,80.7%,68.2%,83.9%,79.3%,–,68%,110%,85.6%,76.5%,75%,37.2%,74.8%,75.1%
CCOc1ccc(Nc2nc(-c3ccc4c(c3)NC(=O)CO4)cs2)cc1,51.3%,62%,56.8%,81.4,66.8%,24.6%,-11.2% (active),52.1%,43.9%,33.6%,81.3%,89%,63.7%,85.5%,52.3%,108%,103%,32.9%,6.58% (active),–
Cc1ccc(C(=O)/C(=C\c2ccc([N+](=O)[O-])cc2)S(=O)Cc2ccc(Cl)cc2)cc1 (stereo not given),10.8%,-51.1% (active),75.5%,46.8,9.49% (active),6.38% (active),78.5%,5.87% (active),-26.5% (active),46.6%,72.7%,82.4%,3.42% (active),50.3%,12.7%,59.7%,77.6%,4.88% (active),7.82% (active),–
O=C(Nc1ccc(Cl)cc1)c1cc(NCc2cc(O)ccc2O)ccc1O,68.5%,88.6%,101%,91.4,71.8%,45.2%,82.9%,65.5%,84.3%,99.2%,78.8%,94.1%,52.2%,97.3%,89.6%,99.5%,–,5.54% (active),59.8%,–
N#CC1=C(N)Oc2c(ccc3ccccc23)C1c1ccccc1Cl (stereo not given),10.7%,70%,13.3%,32.9,12.4%,20%,9.89% (active),26.6%,27.3%,50.5%,55.9%,65.3%,43.2%,6.11% (active),34%,27.4%,-10.3% (active),29.6%,–,–
CCSCC1CC(O)(c2ccccc2)CC(c2ccc(F)cc2)O1 (stereo not given),17.4%,2.51% (active),33.1%,36.1,20.8%,9.83% (active),-36% (active),29.2%,4.29% (active),26.9%,4.62% (active),15.2%,28.6%,21.9%,3.1% (active),-25.2% (active),–,22.9%,-11.9% (active),–
C=C(C)[C@@H]1CC[C@]2(C(=O)N3CCN(C)CC3)CC[C@]3(C)[C@H](CC[C@@H]4[C@@]5(C)C/C(=C/c6ccncc6)C(=O)C(C)(C)[C@@H]5CC[C@]43C)[C@@H]12,35.8%,15.8%,87.9%,64.2,47%,23.7%,59.8%,71%,55.9%,76.9%,64.6%,77.3%,48%,89.4%,60.9%,71.1%,–,24.7%,3.16% (active),–
CC(Sc1nc2ccccc2c(=O)n1CCc1ccc(S(N)(=O)=O)cc1)C(=O)Nc1ccc(Cl)cc1 (stereo not given),67.9%,89.5%,83.3%,90.1,84.1%,81.7%,79.4%,73.6%,88.3%,105%,80.9%,70.3%,53.8%,80.1%,86.3%,75.6%,–,63.7%,68.3%,–
Nc1ccccc1NC(=O)c1ccc(-n2nc(-c3ccccc3)c3ccccc32)cc1,76.7%,88.4%,38.4%,78.8,-85.6% (active),58.6%,82.9%,77.5%,79.7%,99.7%,94.3%,89.7%,-62.7% (active),94.1%,90.6%,73.4%,89.8%,9.38% (active),4.66% (active),–
C=C1C(=O)O[C@H]2[C@H]1CC/C(CNC(=O)c1cccc3ccccc13)=C\CC[C@@]1(C)O[C@@H]21,10.2%,8.85% (active),82.6%,66.4,59%,53.7%,60.1%,31.4%,24.3%,41.2%,70.7%,65.9%,37.9%,34.8%,11.6%,40%,81.8%,1.76% (active),4.8% (active),–
C=C1C(=O)O[C@H]2[C@H]1CC/C(CNC(=O)C(C)c1ccc(CC(C)C)cc1)=C\CC[C@@]1(C)O[C@@H]21 (stereo not given in full),-55.7% (active),-52.4% (active),64.5%,48.9,45.2%,16.6%,61.3%,-27.2% (active),-80.3% (active),-76.9% (active),–,0% (active),-99.7% (active),-61% (active),-95.9% (active),-7.71% (active),–,-1.13% (active),0.34% (active),-0.803% (active)
COc1ccccc1NS(=O)(=O)c1cccc(C(=O)Nc2ccc(Br)cc2)c1,37.8%,46.6%,65.9%,53.4,62%,25.4%,-31.7% (active),32.1%,42.4%,62.9%,57.7%,–,27.3%,61.5%,46.2%,27.5%,–,40.1%,26.8%,51.8%
O=C(NNc1nc2c(F)cccc2n2cccc12)c1cnccn1,26.3%,24.3%,74.3%,23.9,18.7%,36.2%,5.96% (active),16.5%,-32.6% (active),8.95% (active),–,18.5%,8.05% (active),48.9%,4.68% (active),17.6%,54.3%,10.8%,–,34.3%
CCCN1[C@@H]2CC[C@H]1/C(=C\c1ccc(OC)c(OC)c1)C(=O)/C2=C/c1ccc(OC)c(OC)c1,41.6%,30%,61.1%,56.7,40.7%,44.3%,18.1%,32%,32.5%,73.2%,–,37.7%,33.6%,67.2%,47.3%,45.9%,23.6%,30.6%,29.5%,49.9%
